The campaign covered roughly 340,000 compounds. About 2,800 (0.82%) were called active. This is one part of a sample in which actives are shown more often than they occur.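 How the source made its calls: active means B-score under library mean minus 4 SD, starting fluorescence ratio at most library mean plus 5 SD; inactive means the rest.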

This experiment deals with Potassium channel subfamily K member 3 (Homo sapiens) (UniProt O14649). Nature of the experiment: blockers of TASK1 two-pore potassium channel – CHO cells, FluxOR thallium flux, B-score, primary screen (AID 602410).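 On B-score: more negative B-score means stronger inhibition of thallium flux through KCNK3.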 Conditions: CHO-KCNK3 thallium flux, FluxOR fluorescence, at 10 µM; hits give low values.
Potassium channel subfamily K member 3 (Homo sapiens), sequence (O14649 whole entry, looked up): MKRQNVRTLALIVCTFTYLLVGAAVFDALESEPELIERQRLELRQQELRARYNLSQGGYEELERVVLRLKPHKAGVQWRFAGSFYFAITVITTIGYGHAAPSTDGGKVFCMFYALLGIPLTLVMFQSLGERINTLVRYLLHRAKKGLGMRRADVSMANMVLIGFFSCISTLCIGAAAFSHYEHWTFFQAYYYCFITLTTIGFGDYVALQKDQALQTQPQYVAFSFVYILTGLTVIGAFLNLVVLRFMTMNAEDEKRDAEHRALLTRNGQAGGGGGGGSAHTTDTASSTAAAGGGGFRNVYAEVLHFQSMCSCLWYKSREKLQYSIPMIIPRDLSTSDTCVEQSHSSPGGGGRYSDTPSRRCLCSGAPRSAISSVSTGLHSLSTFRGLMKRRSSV
In the case of `CC(C)N(Cc1nc(-c2ccc3c(c2)OCO3)no1)CC1CCC(=O)N1` (stereo not given), the B-score entry was “inactive”.
As for `CCC(CC)C(=O)Nc1cc(C(=O)OC)cc(C(=O)OC)c1`, the B-score result was “inactive”.
For `Cc1cc(F)ccc1S(=O)(=O)Nc1ccc(C(=O)N(C)Cc2ccco2)cc1`, the B-score entry is “inactive”.
`C=CCN(C(=O)c1cc(C)cc(C)c1)C1(C(=O)Nc2ccccc2)CCN(C(C)C)CC1`: the B-score is -9.18 (active).
Turning to `CN(C)CCN(C(=O)C1=COCCO1)c1nc2ccc(Cl)cc2s1`, the B-score entry was “inactive”.
With `O=c1c(-c2ccc3c(c2)OCCO3)c(C(F)(F)F)oc2cc(O)cc(O)c12` the entry was “inactive”; with `O=[N+]([O-])c1cc2ccccc2nc1-c1ccccc1`, “inactive”; with `O=C(NC1CCC(O)CC1)c1ccccc1OCc1ccc(F)cc1` (stereo not given), “inactive”.
`O=C(N/N=C/c1cccc(OCc2ccccc2)c1)c1ccc(Br)o1`: the B-score is -9.25 (active).
As for `CN1CCN(CCCNC(=O)c2cc3c(=O)oc4ccccc4c3s2)CC1`, the entry is “inactive”; as for `Cn1cc(Cl)c(C(=O)NNC(=S)Nc2cccc(Cl)c2)n1`, “inactive”.
With `CC(CC(=O)O)CC(=O)NNC(=O)c1cccc(Br)c1` (stereo not given), the B-score result is “inactive”.
`COc1ccc(S(=O)(=O)N(C)CC(=O)NCCCN2CCOCC2)cc1Cl`: the B-score result was “inactive”.
As for `O=C(NCCc1ccccc1)c1cccc(NC(=O)c2ccccc2)c1`, the entry is “inactive”; as for `C=CCn1c(SCc2cc(C(=O)OC)c(C)o2)nnc1-c1ccncc1`, “inactive”; as for `CC(=O)N(C1=C(Cl)C(=O)c2ccccc2C1=O)c1ccc(C(=O)O)cc1`, -11 (active).
With `COC(=O)CNS(=O)(=O)c1ccc(Cc2ccc(S(=O)(=O)NCC(=O)OC)cc2)cc1` the entry was “inactive”; with `CCc1nnc(NC(=O)c2cc(S(=O)(=O)N3CCCCC3)ccc2C)s1`, “inactive”; with `CCn1ncc(Br)c1C(=O)Nc1cc(C)ccc1F`, -9.47 (active).
As for `O=C(NCc1cn2ccsc2n1)Nc1cccc(Cl)c1`, the entry is “inactive”; as for `Cc1ccc(CSc2nc3[nH]ncc3c(=O)[nH]2)cc1`, “inactive”; as for `Cc1cc(C)c(C)c(S(=O)(=O)N[C@@H](C)C(=O)OC(C)C(=O)NC(N)=O)c1C` (stereo not given in full), “inactive”.
As to `Cc1cc(OCC(=O)Nc2c(C)n(C)n(-c3ccccc3)c2=O)ccc1[N+](=O)[O-]`, the B-score result was “inactive”.
As for `COc1cccc(-n2c(=S)sc3c(=O)n(-c4ccccc4OC)c(SCC4OCCO4)nc32)c1`, the entry is “inactive”; as for `CN1CCN(C(=O)/C(=C\c2cccs2)NC(=O)c2cccs2)CC1`, “inactive”; as for `COc1ccc(NC(=O)c2sccc2SCC#N)cc1`, “inactive”.
With `CN(CC(=O)Nc1ccc(S(=O)(=O)N2CCCC2)cc1)Cc1ccc(Cl)c(Cl)c1` the entry was “inactive”; with `Cc1cc(C=O)c(C)n1-c1ccc(NC2CCCCC2)c([N+](=O)[O-])c1`, -13.4 (active); with `COC(=O)c1ccc2c(=O)n(CCN3CCOCC3)c(SCC(=O)Nc3cccc(OC)c3)nc2c1`, “inactive”.
With `O=C(/C=C/NNC(=O)c1cccc(Br)c1)c1ccccc1` the figure was -9.94 (active).
Regarding `Cc1ccc(CSc2nsc(C)c2C#N)cc1`, the B-score result was “inactive”.
With `O=C(Cc1ccc(S(=O)(=O)N2CCOCC2)s1)NCCOc1ccccc1F` the entry was “inactive”; with `Cc1cc(C)c(NC(=O)C[N+](C)(C)CC(O)COc2cccc3ccccc23)c(C)c1` (stereo not given), “inactive”.
With `O=C(CS(=O)(=O)Cc1ccccc1)Nc1cccnc1` the entry was “inactive”; with `CC(C)N1CCC(NC(=O)Nc2ccccc2)CC1`, “inactive”.
With `COc1ccc2c3c(c(=O)oc2c1OCC(=O)C(C)(C)C)CCCC3` the entry was “inactive”; with `O=C(COC(=O)CNS(=O)(=O)c1ccccc1)NC12CC3CC(CC(C3)C1)C2`, “inactive”.
For `Cc1cccc2cc3c(N)c(C(=O)N4CCCc5ccccc54)sc3nc12`, the B-score entry was “inactive”.
Take `Cc1cc2oc(=O)cc(CN(C)Cc3ccc(OC(F)F)cc3)c2cc1Cl`: the B-score is -10.4 (active).
Consider `COc1ccc(CC(=O)N[C@@H](CCSC)c2nc3ccccc3[nH]2)cc1`, for which the B-score result is “inactive”.
With `Cc1cccc(C)c1N1CCN(S(=O)(=O)N2CCOCC2)CC1` the entry was “inactive”; with `CCOc1ccc(C(CC(=O)O)NC(=O)C23CC4CC(CC(C4)C2)C3)cc1OC` (stereo not given), “inactive”.
With `CC(C)(CCl)C(=O)Nc1ccc(Sc2ccc(F)cc2)cc1` the figure was -12 (active).
As for `N#C/C(=C\C1=C(N2CCOCC2)C(=C\c2ccccc2)/CC1)C(=O)Nc1ccccc1F`, the entry is “inactive”; as for `N/C(Cc1ccc([N+](=O)[O-])cc1)=N\OC(=O)COc1ccc2ccccc2c1`, -8.91 (active).
In the case of `O=C(NCCc1c[nH]c2ccccc12)c1cccc(Br)c1`, the B-score was -11.8 (active).
With `Cc1nn(C)c(Oc2ccc(Cl)cc2)c1C=O` the entry was “inactive”; with `O=C(NN=C1CCC(=NNC(=O)c2cccnc2)CC1)c1cccnc1`, “inactive”.
As for `COC(=O)C1=C(C(=O)OC)C(c2cc([N+](=O)[O-])ccc2O)c2sc(=O)[nH]c2S1` (stereo not given), the entry is “inactive”; as for `O=C(c1cc(-c2ccc(O)cc2)on1)N1CCCc2ccccc21`, -9.08 (active); as for `CC1CCN(S(=O)(=O)c2ccc(NC(=O)C3CC(=O)N(c4ccccc4)C3)cc2)CC1` (stereo not given), “inactive”.
Regarding `FC(F)(F)c1cccc(Cc2noc(CN3CCC(N4CCCCC4)CC3)n2)c1`, the B-score entry is “inactive”.
With `Cc1cc(C)c(C#N)c(SCc2ccc3c(c2)OCO3)n1` the figure was -11.2 (active).
With `Cc1cccc(N(C(=O)Cn2nnc(-c3ccc(C)o3)n2)C(C(=O)NC2CCCC2)c2ccncc2)c1` (stereo not given) the entry was “inactive”.
As for `Cc1cc2c(=O)n(CC(=O)NCC(=O)Nc3ccc(C(C)C)cc3)cnc2s1`, the entry is “inactive”; as for `O=C(Nc1cc(=O)[nH]c2ncnn12)c1ccccc1Cl`, “inactive”; as for `CC(C)OCC(O)CN1CCN(C(c2ccccc2)c2ccccc2)CC1` (stereo not given), “inactive”.
As to `Cc1nc(N2CCN(c3ccccn3)CC2)c2c(C)c(C(=O)Nc3ccc(F)c(Cl)c3)sc2n1`, the B-score was -12 (active).
As for `CC1=C[C@H]2Cc3cc(C)cc(C)c3S(=O)(=O)[C@@H]2C=C1`, the entry is “inactive”.
With `COc1ccc(-n2c(O)c(C=NCC(c3ccco3)N3CCCC3)c3ccccc3c2=O)cc1OC` (stereo not given) the entry was “inactive”.

Values taken from PubChem BioAssay AID602410 (Johns Hopkins Ion Channel Center, 2012).
